In publication PMC11006913 one finds binding signal data, which are given here for 10 sequences.

Changes are numbered by the printed parent chain.

Common to all, as to test: PBM; 200 nM protein, PBS
What all share (details): dsDNA, one strand shown

For assay [1], the target named is HOXC9 (Homo sapiens, UniProt P31274 178-260, K195R).
Assay [2] has as its target T1, PAX4 (Homo sapiens, UniProt O43316 9-242, R200K).
T1 sequence: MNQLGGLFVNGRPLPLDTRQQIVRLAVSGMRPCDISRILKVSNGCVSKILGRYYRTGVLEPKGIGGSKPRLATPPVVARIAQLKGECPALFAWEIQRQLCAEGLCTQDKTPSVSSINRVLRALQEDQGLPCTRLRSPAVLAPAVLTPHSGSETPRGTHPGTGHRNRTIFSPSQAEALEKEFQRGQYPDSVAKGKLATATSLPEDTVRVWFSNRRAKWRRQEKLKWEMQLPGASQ

Assay [3] has as its target T2, PAX4 (Homo sapiens, UniProt O43316 9-242).
T2 sequence: T1 sequence with K192R

Assay [4] addresses HOXC9 (Homo sapiens, UniProt P31274 178-260).
The target in assay [5] is T3, PAX4 (Homo sapiens, UniProt O43316 9-242, R200Q).
T3 sequence: T1 sequence with K192Q

In assay [6] the target is HOXC9 (Homo sapiens, UniProt P31274 178-260, R193K).
In assay [7] the target is T4, PAX4 (Homo sapiens, UniProt O43316 9-242, F177V).
T4 sequence: T1 sequence with F169V, K192R

In assay [8] the target is T5, PAX4 (Homo sapiens, UniProt O43316 9-242, F177Y).
T5 sequence: T1 sequence with F169Y, K192R

Assay [9] deals with HOXC9 (Homo sapiens, UniProt P31274 178-260, R222W).
Assay [10] addresses T6, PAX4 (Homo sapiens, UniProt O43316 9-242, R227W).
T6 sequence: T1 sequence with K192R, R219W

The target of assay [11] is HOXA4 (Homo sapiens, UniProt Q00056 201-287, W262R).
Assay [12] addresses HOXA4 (Homo sapiens, UniProt Q00056 201-287).
The target of assay [13] is HOXC10 (Homo sapiens, UniProt Q9NYD6 254-340).
The target in assay [14] is HOXC10 (Homo sapiens, UniProt Q9NYD6 254-340, K271E).
In assay [15] the target is MSX2 (Homo sapiens, UniProt P35548 130-214, R199I).
In assay [16] the target is ALX3 (Homo sapiens, UniProt O95076 139-225, N203Q).
Assay [17] deals with MSX2 (Homo sapiens, UniProt P35548 130-214).
Assay [18] has as its target ALX3 (Homo sapiens, UniProt O95076 139-225).
Assay [19] deals with ALX3 (Homo sapiens, UniProt O95076 139-225, L168Q).
The target of assay [20] is ALX3 (Homo sapiens, UniProt O95076 139-225, L168V).
The target in assay [21] is MSX2 (Homo sapiens, UniProt P35548 130-214, F161Y).
The target in assay [22] is ALX3 (Homo sapiens, UniProt O95076 139-225, N203S).
Assay [23] concerns the target HOXA4 (Homo sapiens, UniProt Q00056 201-287, W262F).
For assay [24], the target named is ALX4 (Homo sapiens, UniProt Q9H161 200-286).
For assay [25], the target named is ALX4 (Homo sapiens, UniProt Q9H161 200-286, Q225E).
The target of assay [26] is VAX1 (Homo sapiens, UniProt Q5SQQ9 86-172).
Assay [27] addresses VAX1 (Homo sapiens, UniProt Q5SQQ9 86-172, T142I).
Assay [28] deals with VAX1 (Homo sapiens, UniProt Q5SQQ9 86-172, K157R).
The target in assay [29] is ALX1 (Homo sapiens, UniProt Q15699 118-204, L144V).
Assay [30] addresses ALX1 (Homo sapiens, UniProt Q15699 118-204, L144R).
Assay [31] deals with ALX1 (Homo sapiens, UniProt Q15699 118-204).
Sequence of ALX1 (Homo sapiens, UniProt Q15699 118-204) (Q15699 118-204): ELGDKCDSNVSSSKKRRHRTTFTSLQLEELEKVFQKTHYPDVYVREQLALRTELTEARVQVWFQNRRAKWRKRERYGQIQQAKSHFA

Sequence of HOXC9 (Homo sapiens, UniProt P31274 178-260, R222W) (P31274 178-260 R222W): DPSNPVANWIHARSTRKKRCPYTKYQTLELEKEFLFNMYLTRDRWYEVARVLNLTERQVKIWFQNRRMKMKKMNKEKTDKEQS
Sequence of HOXC9 (Homo sapiens, UniProt P31274 178-260) (P31274 178-260): as the sequence (P31274 178-260 R222W) above, with W45R counted along it
Sequence of HOXC9 (Homo sapiens, UniProt P31274 178-260, R193K) (P31274 178-260 R193K): as the sequence (P31274 178-260 R222W) above, with R16K, W45R counted along it
Sequence of HOXC9 (Homo sapiens, UniProt P31274 178-260, K195R) (P31274 178-260 K195R): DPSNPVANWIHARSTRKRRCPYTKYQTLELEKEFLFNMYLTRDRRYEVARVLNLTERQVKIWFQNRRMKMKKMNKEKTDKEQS
Sequence of HOXA4 (Homo sapiens, UniProt Q00056 201-287, W262R) (Q00056 201-287 W262R): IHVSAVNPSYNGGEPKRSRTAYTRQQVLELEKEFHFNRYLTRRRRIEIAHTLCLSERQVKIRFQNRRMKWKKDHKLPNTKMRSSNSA
Sequence of HOXA4 (Homo sapiens, UniProt Q00056 201-287) (Q00056 201-287): as the sequence (Q00056 201-287 W262R) above, with R62W counted along it
Sequence of HOXC10 (Homo sapiens, UniProt Q9NYD6 254-340) (Q9NYD6 254-340): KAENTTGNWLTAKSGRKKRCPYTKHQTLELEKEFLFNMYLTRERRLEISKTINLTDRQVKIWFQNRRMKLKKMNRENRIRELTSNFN
Sequence of ALX4 (Homo sapiens, UniProt Q9H161 200-286) (Q9H161 200-286): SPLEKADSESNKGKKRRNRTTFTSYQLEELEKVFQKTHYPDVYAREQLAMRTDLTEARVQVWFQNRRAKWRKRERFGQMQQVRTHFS
Sequence of HOXA4 (Homo sapiens, UniProt Q00056 201-287, W262F) (Q00056 201-287 W262F): as the sequence (Q00056 201-287 W262R) above, with R62F counted along it
Sequence of ALX4 (Homo sapiens, UniProt Q9H161 200-286, Q225E) (Q9H161 200-286 Q225E): as the sequence (Q9H161 200-286) above, with Q26E counted along it
Sequence of MSX2 (Homo sapiens, UniProt P35548 130-214) (P35548 130-214): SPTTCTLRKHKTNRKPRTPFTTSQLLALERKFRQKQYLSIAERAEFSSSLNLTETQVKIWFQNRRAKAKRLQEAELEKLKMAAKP
Sequence of MSX2 (Homo sapiens, UniProt P35548 130-214, F161Y) (P35548 130-214 F161Y): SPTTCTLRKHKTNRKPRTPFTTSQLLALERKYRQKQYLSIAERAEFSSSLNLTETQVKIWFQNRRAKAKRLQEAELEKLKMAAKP
Sequence of MSX2 (Homo sapiens, UniProt P35548 130-214, R199I) (P35548 130-214 R199I): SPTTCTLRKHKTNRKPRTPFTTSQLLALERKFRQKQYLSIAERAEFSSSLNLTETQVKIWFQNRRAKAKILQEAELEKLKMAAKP
Sequence of HOXC10 (Homo sapiens, UniProt Q9NYD6 254-340, K271E) (Q9NYD6 254-340 K271E): as the sequence (Q9NYD6 254-340) above, with K18E counted along it
Sequence of ALX3 (Homo sapiens, UniProt O95076 139-225, L168V) (O95076 139-225 L168V): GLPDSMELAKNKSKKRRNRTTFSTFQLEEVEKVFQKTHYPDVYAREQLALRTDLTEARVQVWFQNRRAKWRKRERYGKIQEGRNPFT
Sequence of ALX3 (Homo sapiens, UniProt O95076 139-225, N203Q) (O95076 139-225 N203Q): as the sequence (O95076 139-225 L168V) above, with V30L, N65Q counted along it
Sequence of ALX3 (Homo sapiens, UniProt O95076 139-225, L168Q) (O95076 139-225 L168Q): as the sequence (O95076 139-225 L168V) above, with V30Q counted along it
Sequence of ALX3 (Homo sapiens, UniProt O95076 139-225) (O95076 139-225): as the sequence (O95076 139-225 L168V) above, with V30L counted along it
Sequence of VAX1 (Homo sapiens, UniProt Q5SQQ9 86-172) (Q5SQQ9 86-172): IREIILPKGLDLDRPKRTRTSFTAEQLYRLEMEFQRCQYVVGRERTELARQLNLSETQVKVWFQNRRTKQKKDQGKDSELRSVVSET
Sequence of ALX1 (Homo sapiens, UniProt Q15699 118-204, L144R) (Q15699 118-204 L144R): as the sequence (Q15699 118-204) above, with L27R counted along it
Sequence of VAX1 (Homo sapiens, UniProt Q5SQQ9 86-172, T142I) (Q5SQQ9 86-172 T142I): as the sequence (Q5SQQ9 86-172) above, with T57I counted along it
Sequence of ALX3 (Homo sapiens, UniProt O95076 139-225, N203S) (O95076 139-225 N203S): as the sequence (O95076 139-225 L168V) above, with V30L, N65S counted along it
Sequence of ALX1 (Homo sapiens, UniProt Q15699 118-204, L144V) (Q15699 118-204 L144V): as the sequence (Q15699 118-204) above, with L27V counted along it
Sequence of VAX1 (Homo sapiens, UniProt Q5SQQ9 86-172, K157R) (Q5SQQ9 86-172 K157R): as the sequence (Q5SQQ9 86-172) above, with K72R counted along it

On to ACCGCCCG, for which the binding signal with HOXC9 [1] is 9.62 upbm affinity estimate (log intensity, higher = more binding, comparable within an allelic series); with PAX4 [2], 9.22 upbm affinity estimate (log intensity, higher = more binding, comparable within an allelic series); with PAX4 [3] it was 9.09 upbm affinity estimate (log intensity, higher = more binding, comparable within an allelic series); with HOXC9 [4], 9.79 upbm affinity estimate (log intensity, higher = more binding, comparable within an allelic series); with PAX4 [5], 9.24 upbm affinity estimate (log intensity, higher = more binding, comparable within an allelic series); with HOXC9 [6] it was 9.6 upbm affinity estimate (log intensity, higher = more binding, comparable within an allelic series). Moreover, the binding signal is 9.1 upbm affinity estimate (log intensity, higher = more binding, comparable within an allelic series) with PAX4 [7]; 9.01 upbm affinity estimate (log intensity, higher = more binding, comparable within an allelic series) with PAX4 [8]; 9.71 upbm affinity estimate (log intensity, higher = more binding, comparable within an allelic series) with HOXC9 [9]; 9.19 upbm affinity estimate (log intensity, higher = more binding, comparable within an allelic series) in the assay with PAX4 [10].

Take ATAAATCG: the binding signal in the assay with HOXA4 [11] is 10.2 upbm affinity estimate (log intensity, higher = more binding, comparable within an allelic series); with HOXA4 [12], 11.5 upbm affinity estimate (log intensity, higher = more binding, comparable within an allelic series).

For the sequence CTAATCTA, the binding signal is 10.3 upbm affinity estimate (log intensity, higher = more binding, comparable within an allelic series) with HOXA4 [11] and 12 upbm affinity estimate (log intensity, higher = more binding, comparable within an allelic series) with HOXA4 [12].

Consider GGTAATAA, for which the binding signal with HOXC9 [1] was 12.4 upbm affinity estimate (log intensity, higher = more binding, comparable within an allelic series); with HOXC10 [13], 12.2 upbm affinity estimate (log intensity, higher = more binding, comparable within an allelic series); in the assay with HOXC9 [4], 12.6 upbm affinity estimate (log intensity, higher = more binding, comparable within an allelic series); with HOXC9 [6], 12.5 upbm affinity estimate (log intensity, higher = more binding, comparable within an allelic series); with HOXC10 [14], 11.9 upbm affinity estimate (log intensity, higher = more binding, comparable within an allelic series); with HOXC9 [9], 10.9 upbm affinity estimate (log intensity, higher = more binding, comparable within an allelic series).

Consider AGCCCTCC, for which the binding signal with HOXC9 [1] was 9.66 upbm affinity estimate (log intensity, higher = more binding, comparable within an allelic series); with HOXC10 [13], 10 upbm affinity estimate (log intensity, higher = more binding, comparable within an allelic series); with HOXC9 [4], 9.73 upbm affinity estimate (log intensity, higher = more binding, comparable within an allelic series); in the assay with MSX2 [15], 9.53 upbm affinity estimate (log intensity, higher = more binding, comparable within an allelic series); with ALX3 [16], 7.79 upbm affinity estimate (log intensity, higher = more binding, comparable within an allelic series); with HOXC9 [6] it was 9.66 upbm affinity estimate (log intensity, higher = more binding, comparable within an allelic series). For the same sequence, the binding signal was 10 upbm affinity estimate (log intensity, higher = more binding, comparable within an allelic series) with HOXC10 [14]; 9.44 upbm affinity estimate (log intensity, higher = more binding, comparable within an allelic series) with MSX2 [17]; 7.83 upbm affinity estimate (log intensity, higher = more binding, comparable within an allelic series) with ALX3 [18]; 7.75 upbm affinity estimate (log intensity, higher = more binding, comparable within an allelic series) with ALX3 [19]; 9.65 upbm affinity estimate (log intensity, higher = more binding, comparable within an allelic series) with HOXC9 [9]; 7.79 upbm affinity estimate (log intensity, higher = more binding, comparable within an allelic series) with ALX3 [20]. Moreover, the binding signal with MSX2 [21] was 9.49 upbm affinity estimate (log intensity, higher = more binding, comparable within an allelic series); with ALX3 [22], 7.76 upbm affinity estimate (log intensity, higher = more binding, comparable within an allelic series).

Turning to ACGTTTAG, the binding signal is 10.2 upbm affinity estimate (log intensity, higher = more binding, comparable within an allelic series) in the assay with HOXA4 [11] and 11 upbm affinity estimate (log intensity, higher = more binding, comparable within an allelic series) with HOXA4 [12].

As for GTTCTTAA, the binding signal is 10.3 upbm affinity estimate (log intensity, higher = more binding, comparable within an allelic series) with HOXA4 [11]; 11.4 upbm affinity estimate (log intensity, higher = more binding, comparable within an allelic series) with HOXA4 [12]; 10.5 upbm affinity estimate (log intensity, higher = more binding, comparable within an allelic series) with HOXA4 [23].

For CCGGCTAG, the binding signal is 9.47 upbm affinity estimate (log intensity, higher = more binding, comparable within an allelic series) with HOXC9 [1]; 8.04 upbm affinity estimate (log intensity, higher = more binding, comparable within an allelic series) in the assay with ALX4 [24]; 8.02 upbm affinity estimate (log intensity, higher = more binding, comparable within an allelic series) with ALX4 [25]; 9.55 upbm affinity estimate (log intensity, higher = more binding, comparable within an allelic series) with HOXC9 [4]; 9.38 upbm affinity estimate (log intensity, higher = more binding, comparable within an allelic series) with MSX2 [15]; 9.53 upbm affinity estimate (log intensity, higher = more binding, comparable within an allelic series) in the assay with HOXC9 [6]. In addition, the binding signal was 9.32 upbm affinity estimate (log intensity, higher = more binding, comparable within an allelic series) with MSX2 [17]; 6.74 upbm affinity estimate (log intensity, higher = more binding, comparable within an allelic series) in the assay with VAX1 [26]; 9.7 upbm affinity estimate (log intensity, higher = more binding, comparable within an allelic series) with HOXC9 [9]; 9.36 upbm affinity estimate (log intensity, higher = more binding, comparable within an allelic series) in the assay with MSX2 [21]; 6.97 upbm affinity estimate (log intensity, higher = more binding, comparable within an allelic series) with VAX1 [27]; 6.86 upbm affinity estimate (log intensity, higher = more binding, comparable within an allelic series) with VAX1 [28].

With AGTCTTTA, the binding signal in the assay with HOXA4 [11] was 10.2 upbm affinity estimate (log intensity, higher = more binding, comparable within an allelic series); in the assay with HOXA4 [12] it was 11.2 upbm affinity estimate (log intensity, higher = more binding, comparable within an allelic series); in the assay with HOXA4 [23] it was 10.4 upbm affinity estimate (log intensity, higher = more binding, comparable within an allelic series).

Take CCAGTGGG: the binding signal with HOXC9 [1] was 9.58 upbm affinity estimate (log intensity, higher = more binding, comparable within an allelic series); with ALX4 [24], 8.11 upbm affinity estimate (log intensity, higher = more binding, comparable within an allelic series); with ALX4 [25], 8.16 upbm affinity estimate (log intensity, higher = more binding, comparable within an allelic series); in the assay with HOXC9 [4], 9.54 upbm affinity estimate (log intensity, higher = more binding, comparable within an allelic series); with ALX1 [29], 6.51 upbm affinity estimate (log intensity, higher = more binding, comparable within an allelic series); in the assay with HOXC9 [6], 9.48 upbm affinity estimate (log intensity, higher = more binding, comparable within an allelic series). Moreover, the binding signal with ALX1 [30] was 6.46 upbm affinity estimate (log intensity, higher = more binding, comparable within an allelic series); in the assay with HOXC9 [9], 9.57 upbm affinity estimate (log intensity, higher = more binding, comparable within an allelic series); in the assay with ALX1 [31], 6.33 upbm affinity estimate (log intensity, higher = more binding, comparable within an allelic series).
